In PubChem BioAssay:

What was measured:
[1] = target: Tumor necrosis factor receptor superfamily member 10B (Homo sapiens) (UniProt O14763); assay: viability loss of caspase-8 NB7 cells with TRAIL – with/without TRAIL, luminescence panel, confirmation (AID 651596); conditions: NB7 neuroblastoma + caspase-8, TRAIL sensitization, NB7 Caspase-8, with TRAIL, mean of runs, at 10 µM, stronger effect = higher value
[2] = as above; conditions: NB7 neuroblastoma + caspase-8, without TRAIL, NB7 Caspase-8, without TRAIL, mean of runs, at 10 µM

Tumor necrosis factor receptor superfamily member 10B (Homo sapiens), sequence (O14763 whole entry, looked up): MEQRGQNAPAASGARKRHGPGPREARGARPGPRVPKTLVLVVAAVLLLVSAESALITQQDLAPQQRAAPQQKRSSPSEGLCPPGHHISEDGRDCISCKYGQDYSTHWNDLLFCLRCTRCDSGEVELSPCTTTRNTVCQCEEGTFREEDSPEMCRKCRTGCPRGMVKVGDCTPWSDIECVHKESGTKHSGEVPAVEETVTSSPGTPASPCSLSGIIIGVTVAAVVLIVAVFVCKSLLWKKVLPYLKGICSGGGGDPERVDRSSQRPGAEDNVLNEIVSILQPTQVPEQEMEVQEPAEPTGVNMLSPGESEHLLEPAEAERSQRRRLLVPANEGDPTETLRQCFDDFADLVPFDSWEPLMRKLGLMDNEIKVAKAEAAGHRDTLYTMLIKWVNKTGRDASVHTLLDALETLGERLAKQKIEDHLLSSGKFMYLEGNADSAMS

Compound | activity [1] | activity [2]
C/C=C/c1ccc(OCCCNC2CCCC2)c(OC)c1 | 1.5% | -12.4%
CN(C)c1ccc(/C=N/NC(=O)c2ccccn2)cc1 | 74.7% | 65.2%
CCOC(=O)c1ccc(N=c2sc(C(=O)OC)cc(=O)n2-c2ccc(C(=O)OCC)cc2)cc1 | 67.6% | 37.6%
CC(C)(C)c1ccc(-c2cn(-c3ccc(Br)cc3)c3[n+]2CCCS3)cc1 | 71.9% | 55.1%
CCc1ccc(CNC(=O)Cc2ccc(NC(=O)C3=C(C)OCCS3)cc2)cc1 | 58.8% | 59%
Cc1cc(Br)c(OCc2ccc(C(=O)N/N=C/c3ccc[nH]3)cc2)c(Br)c1 | 72.8% | 86.5%
Cc1ccc2nc(N(CCCN(C)C)C(=O)c3ccc(S(=O)(=O)N4CCc5ccccc5C4)cc3)sc2c1 | 55.4% | 68.3%
COc1cccc(NC(=O)c2cc3ccccc3o/c2=N\O)c1 | 65% | 64.6%
Cc1ccccc1C(=O)O/N=C(\N)c1cccc([N+](=O)[O-])c1 | 80.9% | 79.9%
C=C(C)CSc1nnc2n(Cc3ccccc3)c(=O)c3c4c(sc3n12)CCC4 | 90.4% | 90%
O=C(N/N=C/c1cccc(NC(=O)c2ccc(Cl)cc2)c1)c1ccc(O)cc1 | 58.4% | 42%
CCCn1c(C)cc(C(=O)COC(=O)c2cc(=O)[nH]c3ccccc23)c1C | 61.2% | 59.1%
CS(=O)c1nc(-c2ccc(Br)cc2)cc(-c2ccccc2)c1C#N (stereo not given) | 95.7% | 97.8%
Cc1ccc(Cn2ccsc2=NC(=O)CCl)cc1 | 99.2% | 99%
COc1cccc2sc3ccc(C#CC4(O)CCCCC4)cc3c(=O)c12 | 46.1% | 45.8%
